# Laboratory results: PubChem BioAssay (NCI)
# About 79,000 compounds went through this panel and 15% of them were active in at least one assay; those are over-represented in the sample as a whole. Unmarked numbers belong to inactive results. Activity calls are given as the source filed them. Rule as the data show it: active = growth inhibition above about 70%; inactive = the rest.
# Assays:
# [1] = NCI Yeast Anticancer Drug Screen. Data for the rad50 strain (AID 155);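 also: 0% = growth of vehicle-only cultures of the same strain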; conditions: S. cerevisiae rad50 strain growth inhibition, active compounds read high
# Method in brief: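 Yeast carrying a defined DNA repair defect were exposed to test compounds, and growth was compared with vehicle-treated controls to give percent inhibition.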
# [2] = NCI Yeast Anticancer Drug Screen. Data for the mec2-1 strain (AID 157); conditions: S. cerevisiae mec2-1 strain, active compounds read high
# Method in brief: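 Using mec2-1 yeast: add compound, measure growth, express inhibition versus vehicle-treated cultures.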
# [3] = NCI Yeast Anticancer Drug Screen. Data for the sgs1 mgt1 strain (AID 161);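 also: 0% = growth of cultures given vehicle only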; conditions: S. cerevisiae sgs1 mgt1 strain, active compounds read high
# Method in brief: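 Percent growth inhibition was derived by comparing compound-exposed mutant yeast with vehicle-exposed cultures. The strain carries alterations in DNA damage repair.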
# [4] = NCI Yeast Anticancer Drug Screen. Data for the cln2 rad14 strain (AID 165);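 also: 0% = growth equal to vehicle treated cultures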; conditions: S. cerevisiae cln2 rad14 strain, active compounds read high
# Method in brief: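 Yeast strain cln2 rad14, bearing defects in cell cycle control and DNA repair, serves as the test system; values reflect growth inhibition compared with vehicle.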
# [5] = NCI Yeast Anticancer Drug Screen. Data for the bub3 strain (AID 167); conditions: S. cerevisiae bub3 mutant strain, active compounds read high
# Method in brief: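 Compounds were applied to a genetically altered yeast strain carrying a cell-cycle control defect. Growth inhibition was scored against vehicle-treated controls.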
# [6] = NCI Yeast Anticancer Drug Screen. Data for the mlh1 rad18 strain (AID 175); conditions: S. cerevisiae mlh1 rad18 strain growth inhibition, active compounds read high
# Method in brief: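 Steps: expose repair-defective yeast to compound; measure growth; express inhibition against vehicle-treated controls.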
# [7] = at 5.0 µM (retest, dose inferred, filed as 0.5)
# [8] = at 50.0 µM (retest, dose inferred, filed as 5.0)
Structure (SMILES),"growth inhibition [1, 7]","growth inhibition [1, 8]",growth inhibition ([1]; at 50.0 µM),"growth inhibition [2, 7]","growth inhibition [2, 8]",growth inhibition ([2]; at 50.0 µM),"growth inhibition [3, 7]","growth inhibition [3, 8]",growth inhibition ([3]; at 50.0 µM),"growth inhibition [4, 7]","growth inhibition [4, 8]",growth inhibition ([4]; at 50.0 µM),"growth inhibition [5, 7]","growth inhibition [5, 8]",growth inhibition ([5]; at 50.0 µM),"growth inhibition [6, 7]","growth inhibition [6, 8]",growth inhibition ([6]; at 50.0 µM)
COC1=CC(=O)c2c(O)c3c(c(O)c2C1=O)CC(C)(O)OC3 (stereo unspecified),87% (active),92% (active),78% (active),62%,87% (active),68.8%,89% (active),92% (active),80.2% (active),21%,45%,47.9%,51%,73% (active),74.6% (active),89% (active),97% (active),82.7% (active)
CN1CCC(c2ccccc2)(c2ccccc2)C(=O)C1,11%,95% (active),95.2% (active),-5%,83% (active),94% (active),21%,95% (active),93.8% (active),15%,69%,74.3% (active),34%,96% (active),89.2% (active),47%,95% (active),94.5% (active)
O=C1CSC(=S)N1Cc1cccnc1,1%,19%,45.4%,4%,47%,34%,6%,24%,42.9%,32%,33%,1.95%,-22%,48%,61.8%,-4%,72% (active),54.9%
Nc1nc2ncc(CNc3ccc(C(=O)NC(CCC(=O)NC(CCC(=O)NC(CCC(=O)NC(CCC(=O)NC(CCC(=O)O)C(=O)O)C(=O)O)C(=O)O)C(=O)O)C(=O)O)cc3)nc2c(=O)[nH]1 (stereo unspecified),-19%,-9%,25.2%,0%,-6%,18.3%,0%,-12%,24.6%,12%,1%,47%,-5%,-2%,-19.5%,10%,20%,8.35%
CC(C)N=C(N)/N=C(\N)Nc1ccc2ccc3ccccc3c2c1,3%,99% (active),99.8% (active),-9%,99% (active),25.1%,12%,100% (active),99.7% (active),3%,100% (active),99.5% (active),27%,99% (active),46.3%,41%,99% (active),99.7% (active)
CC(CSc1n[nH]c(=S)s1)c1ccccc1 (stereo unspecified),7%,93% (active),97.1% (active),11%,96% (active),95.8% (active),14%,96% (active),95.8% (active),1%,93% (active),95.2% (active),23%,94% (active),96.3% (active),12%,94% (active),95.1% (active)
COc1ccc(NC(=O)/C(=C/N2C(=O)/C(=C/c3ccc(OC)c(OC)c3)NC2=S)C(C)=O)cc1,5%,66%,54.3%,-3%,85% (active),53.1%,-5%,86% (active),51.9%,-22%,51%,37%,-21%,76% (active),64.8%,-6%,82% (active),76.7% (active)
O=C1C=Cc2ccccc2/C1=C/c1nc(-c2ccccc2)oc1O,-2%,97% (active),89.5% (active),-15%,98% (active),91.8% (active),17%,97% (active),49.5%,2%,97% (active),86.5% (active),0%,98% (active),92.7% (active),5%,97% (active),90% (active)
Clc1ccccc1C(c1ccccc1)(c1ccccc1)n1ccnc1,44%,99% (active),99.3% (active),20%,99% (active),99.8% (active),53%,99% (active),99.6% (active),18%,99% (active),99.2% (active),34%,99% (active),99.6% (active),30%,99% (active),99.7% (active)
Cc1cccc2c(N)c3ccccc3nc12,12%,57%,87.7% (active),3%,13%,43.3%,1%,7%,73.7% (active),6%,15%,45.6%,0%,-9%,45%,6%,24%,67.8%
O=C(CBr)c1ccc(OC(=O)c2ccccc2)cc1,97% (active),99% (active),45.3%,100% (active),99% (active),13.1%,100% (active),100% (active),18.4%,44%,99% (active),-12.7%,100% (active),100% (active),45.8%,62%,98% (active),74.5% (active)
Fc1cccc(F)c1C1SCc2nc3cc4ccccc4cc3n21 (stereo unspecified),35%,83% (active),23.1%,24%,66%,56.3%,23%,47%,78.5% (active),27%,31%,80.1% (active),30%,75% (active),80.2% (active),28%,75% (active),42.5%
CCCN(CCC)C(=O)c1ccc(C)cc1,1%,21%,4.3%,2%,5%,97.9% (active),2%,5%,0.05%,3%,24%,-17.1%,3%,28%,2.9%,-3%,17%,7.2%
O=C(C[P+](c1ccccc1)(c1ccccc1)c1ccccc1)c1ccccc1,0%,10%,11.8%,9%,14%,23.4%,-7%,11%,22.1%,18%,12%,8%,2%,8%,16.6%,5%,-46%,34.6%
CCC(=O)c1cc([N+](=O)[O-])c(Br)s1,99% (active),99% (active),99.7% (active),99% (active),100% (active),99.6% (active),100% (active),100% (active),99.6% (active),99% (active),99% (active),98.8% (active),100% (active),99% (active),99.5% (active),99% (active),99% (active),99.5% (active)
Nc1cc(-c2ccccc2)ccc1O,5%,63%,98.7% (active),-2%,80% (active),97.9% (active),5%,37%,93.6% (active),-3%,6%,79.1% (active),0%,29%,99.1% (active),8%,89% (active),99.5% (active)
CC1(C)CCC[C@]2(C)[C@@H](C=O)C(C=O)=CC[C@@H]12,25%,90% (active),91.3% (active),23%,96% (active),90.8% (active),22%,84% (active),88.4% (active),23%,81% (active),90.2% (active),19%,88% (active),90.3% (active),21%,91% (active),86.9% (active)
O=C1C=CC(=O)N1C1CCCCCCCCCCC1,32%,66%,83.5% (active),46%,58%,86% (active),44%,98% (active),–,56%,98% (active),–,71% (active),97% (active),–,30%,61%,79.4% (active)
Cn1c(-c2ccccc2)c(/C=C/C2=[N+](C)c3ccccc3C2(C)C)c2ccccc21,88% (active),99% (active),99.6% (active),72% (active),99% (active),99.6% (active),96% (active),56%,99.6% (active),59%,98% (active),99% (active),–,–,–,89% (active),99% (active),99% (active)
Oc1ccc2ccccc2c1N=Nc1nccs1,27%,69%,82.8% (active),51%,92% (active),91.1% (active),98% (active),90% (active),–,74% (active),86% (active),–,96% (active),85% (active),–,36%,77% (active),77.8% (active)
